Screening results deposited in PubChem by several laboratories.
This is a sample that favours compounds with a hit; in the whole collection about 4.2% have one here.
tim10-1 inh = growth inhibitors of tim10-1 mutant yeast; AID 463190; 2.2% of 330,000 active; S. cerevisiae tim10-1 ts strain growth, BacTiter-Glo, 24 h; inhibition, % at 20 µM;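 active = inhibition of at least 40%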;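 also: mutant grown at 25 °C; 0% = DMSO wells with yeast and 100% = wells holding no yeast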
TIM10 inh = TIM10 yeast growth inhibition; S. cerevisiae TIM10 strain growth, BacTiter-Glo luminescence, 24 h; inhibition, % at 10 µM; 1.4% of 330,000 active; AID 463195;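 active = inhibition of 40% or more at the single tested concentration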;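 also: wild-type TIM10 isogenic control strain grown at permissive 25 °C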
tim23-1 inh = growth inhibitors of tim23-1 mutant yeast; S. cerevisiae tim23-1 growth, BacTiter-Glo luminescence, 24 h; inhibition, % at 20 µM; 1.3% of 330,000 active; AID 463212;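 active = growth inhibition of the mutant yeast at or above 50%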;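 also: temperature-sensitive mutant grown at 25 °C; plate controls were DMSO-treated mutant yeast for no effect and medium wells lacking yeast for full effect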
NALP1 yeast inh = NALP1 inhibition; AID 2071; S. cerevisiae NALP1/ASC/caspase-1 growth, X-gal OD620, 72 h; inhibition, % at 10 µM; 0.61% of 280,000 active; in the data active = inhibition mostly above about 24%, no sharp cut-off; inactive = mostly below about 32%
PfHsp90 set2 = growth inhibition of yeast expressing Plasmodium Hsp90; S. cerevisiae expressing PfHsp90, BacTiter-Glo ATP, 48 h; yeast lacking PDR1 and PDR3 efflux regulators; inhibition, % at 9.4 µM; 0.32% of 310,000 active; AID 504621;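 active = every replicate shows inhibition above about 80%, whatever the replicate mean, limit read from the data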;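 also: 0% = DMSO neutral controls and 100% = 20 µM radicicol positive controls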
NLRP3 yeast inh = blocks the NALP3 inflammasome reconstituted in yeast; Yeast reconstituted NLRP3/ASC/caspase-1, beta-gal luminescence, 24 h; inhibition, % at 10 µM; 0.39% of 330,000 active; AID 2825;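 active = inhibition of 50% or more; inactive = inhibition below 50%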;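 also: plate controls were induced DMSO wells for no effect and uninduced yeast grown without galactose for full effect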
tim23-1 conf = tim23-1 yeast growth inhibition, confirmed; shares compounds with tim23-1 inh; S. cerevisiae tim23-1 growth, BacTiter-Glo luminescence, 24 h; inhibition, % at 20 µM; 83% of 4,400 active; AID 463218;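 active = inhibition above about 39% in either of two replicate wells at 20 µM, limit read from the data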;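 also: temperature-sensitive tim23-1 mutant grown at 25 °C; 0% = DMSO wells with yeast and 100% = medium wells without yeast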
The depositor's hits bear a star; ! = not active in a repeat.

For Cc1nonc1C(=O)N/N=C/c1ccc([N+](=O)[O-])o1 the results were tim10-1 inh 23, TIM10 inh 28, tim23-1 inh 34, NALP1 yeast inh 10, PfHsp90 set2 -11 and NLRP3 yeast inh 31.
For COc1ccc(-n2nc(C(=O)NCC(=O)NCCCN3CC(C)CC(C)C3)c3ccccc3c2=O)cc1 (stereo not given) the results were tim10-1 inh 3, TIM10 inh -14, tim23-1 inh 3, NALP1 yeast inh 22, PfHsp90 set2 15 and NLRP3 yeast inh 5.
`CN1C(=O)C(C)(C)c2cc(S(=O)(=O)NCc3ccc(C(=O)NCc4ccco4)cc3)ccc21` gave tim10-1 inh 4, TIM10 inh 13, tim23-1 inh 14, NALP1 yeast inh 4, PfHsp90 set2 -9 and NLRP3 yeast inh 4.
`O=S(=O)(Nn1cnnc1)c1ccc(F)cc1` gave tim10-1 inh 30, TIM10 inh 13, tim23-1 inh 21, NALP1 yeast inh 21, PfHsp90 set2 -10 and NLRP3 yeast inh 4.
Nc1nc(-c2cc(Cl)cc(Cl)c2OC(F)F)cs1 was read as tim10-1 inh 14, TIM10 inh 26, tim23-1 inh 61*, NALP1 yeast inh -4, PfHsp90 set2 3, NLRP3 yeast inh 20 and tim23-1 conf 52*.
Cc1ccc2c(c1)C(=O)C(=O)N2Cc1ccccc1 was read as tim10-1 inh 17, TIM10 inh 12, tim23-1 inh 73*, PfHsp90 set2 24, NLRP3 yeast inh 15 and tim23-1 conf 62*.
For O=Cc1cccc(OCc2cccc3ccccc23)c1 the results were tim10-1 inh 7, TIM10 inh 16, tim23-1 inh 57*, NALP1 yeast inh 12, PfHsp90 set2 20, NLRP3 yeast inh 18 and tim23-1 conf 37.
Screening O=c1[nH]c(-c2ccco2)nc2sc3c(c12)CCCC3 returned tim10-1 inh 32, TIM10 inh 28, tim23-1 inh 50*, NALP1 yeast inh 15, PfHsp90 set2 -51, NLRP3 yeast inh 4 and tim23-1 conf 48*.
For O=C(COC(=O)COc1ccc(Cl)cc1)NCCNC(=O)COC(=O)COc1ccc(Cl)cc1 the results were tim10-1 inh -14, TIM10 inh -1, tim23-1 inh 93*, PfHsp90 set2 -9, NLRP3 yeast inh 2 and tim23-1 conf 3.
C=C(C)C(O)Cc1c(OC)ccc(C(=O)/C=C/c2ccc(O)cc2)c1O (stereo not given) was read as tim10-1 inh 24, TIM10 inh 30, tim23-1 inh 54*, PfHsp90 set2 14, NLRP3 yeast inh 37 and tim23-1 conf 42*.
`Cc1ccc(-c2csc(NC(=O)c3ccccc3Cl)c2C(=O)O)cc1` gave tim10-1 inh 19, TIM10 inh 16, tim23-1 inh 64*, NALP1 yeast inh -14, PfHsp90 set2 13, NLRP3 yeast inh 22 and tim23-1 conf -24.
For O=C(C1=C(O)C(=O)N(c2ncccn2)C1c1ccc(Cl)c(Cl)c1)c1ccco1 (stereo not given) the results were tim10-1 inh 14, TIM10 inh 20, tim23-1 inh 58*, NALP1 yeast inh 5, PfHsp90 set2 0, NLRP3 yeast inh 5 and tim23-1 conf 41*.
Oc1c(Cl)cc(Cl)cc1CNn1cnnc1 was read as tim10-1 inh 9, TIM10 inh 18, tim23-1 inh -49, NALP1 yeast inh 17 and NLRP3 yeast inh -31.
Screening Cc1cc(C(=O)N2CCCC(C(=O)c3ccc4ccccc4c3)C2)nn1C (stereo not given) returned tim10-1 inh 8, TIM10 inh 6, tim23-1 inh 2, NALP1 yeast inh -4, PfHsp90 set2 -8 and NLRP3 yeast inh 4.
COc1cc(OC)cc(C(=O)N2CCCC(Nc3ccc(F)cc3)C2)c1 (stereo not given) was read as tim10-1 inh 12, TIM10 inh 6, tim23-1 inh 14, NALP1 yeast inh 0, PfHsp90 set2 12 and NLRP3 yeast inh 22.
COc1ccc(C(=O)Nc2ccc(Nc3ccccc3)cc2)cc1[N+](=O)[O-] was read as tim10-1 inh 21, TIM10 inh 0, tim23-1 inh 52*, NALP1 yeast inh -12, PfHsp90 set2 18, NLRP3 yeast inh 30 and tim23-1 conf 38.
`CCC(C)c1ccc(NC(=O)C2CC3CCC2C3)cc1` (stereo not given) gave tim10-1 inh 24, TIM10 inh 39, tim23-1 inh 52*, PfHsp90 set2 -10, NLRP3 yeast inh 20 and tim23-1 conf 51*.
Screening CCc1nc(Nc2cccc(O)c2)c2oc3ccccc3c2n1 returned tim10-1 inh 9, TIM10 inh 29, tim23-1 inh 60*, NALP1 yeast inh 9, PfHsp90 set2 5, NLRP3 yeast inh 16 and tim23-1 conf 46*.
`CCCOc1ccc(-c2csc(N)n2)cc1[N+](=O)[O-]` gave tim10-1 inh 21, TIM10 inh 32, tim23-1 inh 57*, NALP1 yeast inh 41, PfHsp90 set2 -7, NLRP3 yeast inh 35 and tim23-1 conf 57*.
For CC(Sc1nnc(C2CC2)n1C1CC1)C(=O)N(C)C1(C#N)CCCCC1 (stereo not given) the results were tim10-1 inh -12, TIM10 inh 4, tim23-1 inh -9, PfHsp90 set2 -20 and NLRP3 yeast inh 14.
`O=C/C=C/c1c(-c2ccccc2)cc2oc3ccccc3cc1-2` gave tim10-1 inh 39, TIM10 inh 36, tim23-1 inh 50*, NALP1 yeast inh 2, PfHsp90 set2 -21, NLRP3 yeast inh 1 and tim23-1 conf 59*.
Screening CCOc1ccc(C2CC(=O)N(Nc3ccc([N+](=O)[O-])cc3[N+](=O)[O-])C2=O)cc1 (stereo not given) returned tim10-1 inh 18, TIM10 inh 8, tim23-1 inh -10, NALP1 yeast inh -16, PfHsp90 set2 -6 and NLRP3 yeast inh 18.
Screening CC1=CC(=O)c2ccccc2C1=O returned tim10-1 inh 18, TIM10 inh 7, tim23-1 inh 51*!, NALP1 yeast inh 2, PfHsp90 set2 5, NLRP3 yeast inh -13 and tim23-1 conf 63*.
`Cc1cc(N2CCCC2)ccc1NC(=O)COc1cccc(C(F)(F)F)c1` gave tim10-1 inh 7, TIM10 inh 11, tim23-1 inh 8, NALP1 yeast inh 24, PfHsp90 set2 6 and NLRP3 yeast inh 13.
Screening O=C(c1ccc2ccccc2n1)N1CCN(S(=O)(=O)c2ccc(Cl)cc2)CC1 returned tim10-1 inh 27, TIM10 inh 22, tim23-1 inh 50*, NLRP3 yeast inh 15 and tim23-1 conf 36.
Screening Nc1n[nH]c(C2CC2)c1N=Nc1ccc(Cl)cc1 returned tim10-1 inh 8, TIM10 inh 25, tim23-1 inh 69*, NALP1 yeast inh 0, NLRP3 yeast inh 21 and tim23-1 conf 24.
Screening CCCCn1c(N)c(N(C(=O)CSc2nncn2-c2ccccc2C)C2CCCC2)c(=O)[nH]c1=O returned PfHsp90 set2 -24.
